# Laboratory results taken from PubChem BioAssay AID624093 (National Center for Advancing Translational Sciences (NCATS), 2012).
# Records with an inconclusive call do not appear. Activity calls are given as the source filed them. Calls follow the shape of the dose curve; as a rule, active = well fitted inhibition curve with a large enough effect; inconclusive = small, poorly fitted or top-dose-only effect; inactive = flat fitted curve, though single readings scatter.
# Target: Dual specificity tyrosine-phosphorylation-regulated kinase 1A (Homo sapiens) (UniProt Q13627)
# Test: Confirmation Assay for Inhibitors of Dyrk1a (Kinase-Glo Assay): KU probe
# Details: Kinase-Glo ATP luminescence
# Excerpt: NIH Molecular Libraries Probe Production Centers Network [MLPCN] NIH Chemical Genomics Center [NCGC] MLSCN Grant: 1R03MH084827-01 PI Name: Tom Misteli NCGC Assay Overview: The CMGC group of protein kinases which includes CDK-like kinases (Clk) and Dyks are essential kinases found in all eukaryotes. Clks have been implicated to play a role in the regulation of alternative splicing; while Dyrks, in particular over expression of Dyrk1A, has been linked to diseases as Down syndrome (DS; OMIM 190685) and Alzheimer disease (AD; OMIM 104300). Among the members of the CMGC group, the Clks and the Dyrks are very closely related therefore to determine validity and selectivity of an active compound observed in the CLK4 qHTS screen (AID:1770), a bioluminescent counter-screen against Dyrk1A was developed. […]
# NCGC Assay Protocol Summary: Two uL/well of substrate solution (8uM Dyrktide, 2uM ATP, 25mM Tris-HCl pH 7.5, 10mM MgCl2 , 0.5mM EGTA, 5mM cystein, 0.01% Triton X-100 final concentration) was dispensed into 1536-well assay plates (Greiner, solid white, medium-binding plates) with Aurora Discovery BioRAPTR Flying Reagent Dispenser (FRD, Beckton-Dickenson). […] The plates were spun for 30 seconds (1000 rpm) and incubated at ambient temperature for 2 minutes followed by a luminescence read using Perkin Elmer ViewLux plate reader at 3 seconds exposure time and 2x binning.
smiles,measurement,value
Cc1cc(CNc2ccnc(-c3ccc4c(c3)OCO4)n2)cnc1F,Potency,18.4 µM (active)
